Screening data deposited in PubChem BioAssay by National Center for Advancing Translational Sciences (NCATS).
JMJD2A Tudor inh – JMJD2A Tudor domain (human) inhibition; 390,000 tested, 4.4% active; Potency, µM (doses to about 114 µM), without a hit: at the highest dose activity change, negative = inhibition, most hits filed as inhibitors; AID 504339; AlphaScreen JMJD2A-Tudor / H3K4me3 peptide binding; O75164; also: % is scaled to controls: 0 for no effect and ±100 for the full control effect; nearly all actives have a fitted effect of over 50% in size
Sfp inh – inhibitors of Bacillus subtilis Sfp phosphopantetheinyl transferase; AID 1490; Q9F4F7; 310,000 tested, 3.5% active; Potency, µM, for the others: largest response in the series, negative = inhibition, actives largely listed as inhibitors; Biochemical Sfp PPTase activity, qHTS;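 also: the enzyme is Sfp with the accession as filed and its product quenches rhodamine fluorescence; 0% = enzyme reaction without inhibitor and -100% = no enzyme wells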
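Fluorescence-quenching assay: 15 nM Sfp-PPTase preincubated 15 min at room temperature with compound, then 5 uM rhodamine-CoA and 12.5 uM BHQ-2-labelled YbbR peptide added. Fluorescence (ex 525/em 598 nm) read at start and after 30 min; difference gives rate.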
PLK1 PBD inh – inhibitors of human PLK1 polo-box domain binding; P53350; Plk1 PBD binding of FITC phosphopeptide, fluorescence polarization; Potency, µM, inactives show max response, negative = inhibition, usual class: inhibitors; 360,000 tested, 2.8% active; AID 720504; also: series mostly up to about 57 µM; % is scaled to controls: 0 for no effect and ±100 for the full control effect; nearly all actives have a fitted effect of over 65% in size
HP1b binding inh – inhibitors of HP1-beta chromodomain binding to methylated histone tails | AlphaScreen HP1-beta / biotin-H3K9me3 peptide binding | Potency, µM (top dose mostly 114 µM), inactives show top-dose activity change, negative = inhibition, actives largely listed as inhibitors | 390,000 tested, 0.56% active | AID 540317; also: nearly all actives have a fitted effect of over 70% in size
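Compound inhibition of the preformed complex between 50 nM HP1-beta and 50 nM biotinylated H3K9me3 peptide was read by AlphaScreen. Buffer was PBS pH 7.4 with 0.01% Tween-20. Incubations ran 30 min at room temperature, with 10 ug/mL donor/acceptor beads.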
G9a block – G9a (human) methyltransferase inhibition; Q96KQ7; G9a H3K9 monomethylation, AlphaScreen, 2 h; 350,000 tested, 8.8% active; AID 504332; Potency, µM (series often up to 102 µM), for the others: top-dose activity, negative = inhibition, hits mostly inhibitors; also: % is scaled to controls: 0 for no effect and ±100 for the full control effect; nearly all actives have a fitted effect of over 75% in size
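Chemiluminescent proximity detection of H3K9 monomethylation, read after 10 min bead incubation in the dark. Reaction: 20 nM G9a, 500 nM biotin-H3K9 peptide, 20 uM SAM cofactor, 2 h, room temperature, following 15 min enzyme-compound preincubation.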
BAZ2B inh – inhibitors of human BAZ2B bromodomain. Q9UIF8. AlphaScreen BAZ2B-H3K14Ac peptide displacement. Potency, µM (doses to about 114 µM), without a hit: at the highest dose activity change, negative = inhibition, hits mostly inhibitors. 360,000 tested, 4.4% active; also: % is scaled to controls: 0 for no effect and ±100 for the full control effect; nearly all actives have a fitted effect of over 60% in size
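In this displacement format the biotinylated H3(5-23) peptide acetylated at Lys14 serves as ligand at 50 nM, with BAZ2B at 50 nM in PBS pH 7.4 containing 0.01% Tween-20. Donor and acceptor beads are 10 ug/mL final.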
An asterisk follows results filed as active; ? = inconclusive; . = not tested or not shown; [ ] = remark or other dose. Only some compounds are listed: those with a hit (about 12% of all), similar ones and a draw of the others. Calls follow the shape of the dose curve; as a rule, active = well fitted curve in the direction sought with a large enough effect; inconclusive = small, poorly fitted or top-dose-only effect, or another doubt; inactive = no such curve, though single readings can be large; an effect the other way counts as inactive or inconclusive. Potency is read from the fitted curve at half-maximal effect.

SMILES | JMJD2A Tudor inh | Sfp inh | PLK1 PBD inh | HP1b binding inh | G9a block | BAZ2B inh
CCc1ccccc1-n1cnc2cc(C(=O)NC3CCCCCC3)ccc21 | -16% | . | . | 10% | -26%[59 µM] | -17%
COc1cc(C(=O)CSc2nncn2C)cc(OC)c1OC | -14% | ? | -6% | 42% | 40µM* | ?
Cc1cc(C)nc(NC2=NCCN2C(=S)Nc2ccc(C)c(C)c2)n1 | -7% | 12% | -15% | 14% | . | -12%
CCC(C(=O)N1CCN(Cc2ccc3c(c2)OCO3)CC1)n1c(=O)[nH]c2ccccc2c1=O (centres undefined) | -13% | 10% | 0% | 42% | 9% | -5%
CCO/C(C)=C1\C(=O)N(CC)c2ccccc21 | -10% | 4% | -4% | 18% | 50µM* | -4%
O=C(/C=C/c1ccc(-c2ccccc2[N+](=O)[O-])o1)c1ccccc1 | ? | ? | -14% | ? | 32µM* | 11µM*
O=C(O)c1c2c(nc3ccc(S(=O)(=O)N4CCC(C(=O)NC5CCCCCC5)CC4)cc13)CCCC2 | ? | 1% | ? | 4% | 40µM* | 50µM*
COc1ccc(-c2cc(NCc3ccc(C)cc3)n3cnnc3n2)cc1 | -24% | . | . | 19% | -53%[59 µM] | -10%
Cc1c(C(=O)NCc2ccc(C(F)(F)F)cc2)sc(=O)n1Cc1ccc(S(=O)(=O)N(C)C)cc1 | . | . | -16% | . | . | .
COc1ccc(-n2nc(N)c(C(N)=O)n2)cc1 | -23%[11.4 µM] | 10% | 19µM* | -19% | 45µM* | ?
COc1ccc(Cl)cc1/C=C1/C(=O)ON=C1C | -29% | 50µM* | ? | 13% | ? | -27%
CCNc1ncc2nc(-c3ccccc3)c(=O)n(CCOC)c2n1 | . | 5% | . | . | 1%[0.501 µM] | .
CCCc1cc(=O)n2[nH]c(C)c(-c3ccccc3)c2n1 | -15% | 6% | -6% | 44% | -2% | 2%
O=C(O)CCNC(=O)c1ccccc1 | -9% | 23% | -3% | 20% | -40%[59 µM] | 5%
O=[N+]([O-])c1cc(CN2CCCC2)ccc1Sc1ccc(Cl)cc1 | 35µM* | 2% | 2% | 40µM* | 35µM* | 40µM*
Cc1cc(C)c(S(=O)(=O)NC2CC(C)(C)NC(C)(C)C2)cc1Br | -10% | 11% | 2% | 31% | 15%[59 µM] | -8%
O=[N+]([O-])c1ccc(N/N=C/c2cccc(O)c2)cc1 | -20% | -12% | 3% | 9% | 3%[2.33 µM] | ?
Cc1onc(-c2ccccc2Cl)c1C(=O)Nc1nn[nH]n1 | 56µM* | -8% | -4% | 19% | -7%[59 µM] | 79µM*
O=C(N=C1N=C2C=CC=CN2Cc2ccccc21)c1ccc(S(=O)(=O)N2CCOCC2)cc1 | -2% | 6% | -8% | 40% | ? | -8%
O=C(O)CN1CCN(c2ncc(C(F)(F)F)cc2Cl)CC1 | -28% | 3% | -12% | 9% | 50µM* | -12%
COCCn1c(=O)c(-c2cccs2)nc2cnc(OCc3ccccc3)nc21 | . | 11% | . | . | 6%[12.7 µM] | .
CC(C)(C)OC(=O)N(CCc1ccccc1)Cc1ccc(OCc2cccc(NC(=O)C3CC3)c2)cc1 | -11% | . | -9% | 16% | . | .
O=C(NNS(=O)(=O)c1ccc(Cl)cc1)c1sccc1-n1cccc1 | 13µM* | 5% | -10% | -4% | ? | -36%
COc1ccc(OC)c2c(=O)cc(C(=O)O)[nH]c12 | 79µM* | -24% | 1% | -2% | 25µM* | ?
COc1ccc(C(=O)NC(=S)N(C)C2CCCCC2)cc1 | -11% | 1% | -24% | 41% | 79µM* | -37%
SMILES | JMJD2A Tudor inh | Sfp inh | PLK1 PBD inh | HP1b binding inh | G9a block | BAZ2B inh
O=P1(O)Oc2c(c(-c3ccccc3)cc3ccc4ccccc4c23)-c2c(-c3ccccc3)cc3ccc4ccccc4c3c2O1 | . | -23% | . | . | . | .
CCC1=NN2C(=N)/C(=C/c3ccc(OS(=O)(=O)c4ccc(C)cc4)c(OC)c3)C(=O)N=C2S1 | -30% | -5% | 15µM* | -17% | -6% | -2%
NS(=O)(=O)c1ccc(NC(=S)NCc2ccccc2Cl)cc1 | -30% | -16% | ? | -3% | ? | -21%
COc1ccc(C(=O)NCc2ccccc2OC)cc1 | 1% | 9% | -3% | 29% | -7%[59 µM] | -3%
O=c1c2c(-c3cccs3)csc2[nH]c(=S)n1-c1ccccc1 | -4%[57.1 µM] | 5% | 21µM* | -2% | 40µM* | -32%
Cc1c(C(=O)N2CCN(c3ccc(C(F)(F)F)cn3)CC2)oc2ccccc12 | -15%[11.4 µM] | 1% | 30µM* | 19% | 10% | 5%
Cc1cc(C)c(Cc2c(C)nc3c(C(=O)NCc4ccco4)cnn3c2C)c(C)c1 | ? | 56µM* | -3% | -8% | ? | -8%
Cc1cc(NC(=O)CSc2nc3c(C)cccc3cc2C#N)no1 | ? | 15% | -3% | 12% | ? | 1%
COCc1cc(C)nc(N/N=C/c2ccc(-c3ccc(C(=O)O)c(Cl)c3)o2)c1C#N | . | -6% | . | . | 11µM* | 79µM*
COC(=O)c1c(NS(=O)(=O)Cc2ccccc2)sc2c1CCCC2 | -20% | -6% | ? | -4% | ? | ?
CC(C)CN(CC(C)C)S(=O)(=O)N1CCC(C(=O)NCc2ccc3c(c2)OCO3)CC1 | -20% | 20% | -7% | 7% | -3% | 4%
COc1ccc2cc(/C=N/O)c(Cl)nc2c1 | -13% | -12% | -9% | 15% | 17% | 2%
N#Cc1ccc(Cl)cc1NC(=O)CSc1nc2nc(-c3cccs3)cc(C(F)(F)F)c2c(=O)[nH]1 | . | 10% | . | . | 15%[59 µM] | -2%
CCOC(=O)C1(Cc2cccc(F)c2)CCN(Cc2cnn(CC)c2C)CC1 | -25% | 15% | -20% | 21% | 2% | -29%
CC(C)CN(C(=O)c1cc2ccccc2o1)c1c(N)n(CC(C)C)c(=O)[nH]c1=O | 0% | 11% | 2% | 25% | 50µM* | 9%
CCCCCc1cc(=O)oc2c(C(CCN3CCCCC3)c3ccc4c(c3)OCO4)c(OC)cc(OC)c12 (centres undefined) | 45µM* | 56µM* | -15% | -24% | -5%[12.7 µM] | ?
c1coc(CSSCc2ccco2)c1 | 56µM* | . | 12µM* | ? | 20%[2.33 µM] | -4%
CC(C)c1ccc(C(=O)Nc2ccc(N3CCOCC3)cc2)cc1 | -13% | 12% | -6% | 23% | 50µM* | -10%
O=C(C(=O)N1CCOCC1)c1c[nH]c2ccccc12 | -1% | 15% | -9% | 30% | . | -4%
COC(=O)c1cc(OC)c(OC)cc1NC(=S)N1CCN(c2ccccn2)CC1 | -11% | 0% | 3% | 11% | -5% | ?
